# Calls of active or inactive are those of the source. Cut-off read from the data, not from the text of the source, unless noted: active = inhibition above about 80%; inactive = the rest.
# Experiments:
# [1] = viability loss with induced miR-34 in A549 – imaging, A549 dox-inducible miR-34, nuclei and caspase counts, primary screen (AID 1347080;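 active = compounds whose cell count with miR-34 switched on is under 0.7 times the count with it off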); details: A549 miR-34 inducible, Hoechst nuclei count, 48 h
# [2] = growth inhibition, single agent or in combination, cell-based, chromothripsis tumors, cisplatin or BGB combos (AID 1671449); details: LFS_MB_P medulloblastoma cells;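 note: cells exposed for 96 hours; 0% = vehicle DMSO and 100% = killing by high DMSO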
# [3] = growth inhibition, single agent and combos, cell-based, chromothripsis tumors, cisplatin or BGB combos (AID 1671450); details: HDN33 neuroblastoma cells, stronger effect = higher value;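 note: cells exposed to compound for four days; 0% = vehicle DMSO and 100% = cell killing by high DMSO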
# [4] = growth inhibition, single agents and combos, ICB984, cell-based, cisplatin or BGB combos, synergistic combos for chromothripsis tumors (AID 1671451; call rule not given here;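 note: cells exposed for 96 hours before readout; 0% = vehicle DMSO and 100% = killing by high DMSO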); details: ICB984 medulloblastoma cells, drug combinations, stronger effect = higher value
# [5] = growth inhibition, single agents and combos, LFS_MB_1R, cell-based, cisplatin or BGB combos, synergistic combos for chromothripsis tumors (AID 1671452); details: LFS_MB_1R medulloblastoma cells, stronger effect = higher value;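 note: cells exposed for 96 hours before readout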
# [6] = growth inhibition, single agents and combos, HTB85, cell-based, BGB or cisplatin IC20 combos, synergistic combos for chromothripsis tumors (AID 1671453); details: HTB85 osteosarcoma cells, drug combinations, stronger effect = higher value;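 note: cells exposed for 96 hours before readout; 0% = vehicle DMSO and 100% = high DMSO killing control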
# [7] = growth inhibition, single agents and combos, CRL2098, cell-based, BGB or cisplatin IC20 combos, synergistic combos for chromothripsis tumors (AID 1671454); details: CRL2098 osteosarcoma cells, drug combinations, stronger effect = higher value;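 note: cells exposed for 96 h before readout; 0% = vehicle DMSO and 100% = killing by high DMSO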
# [8] = growth inhibition, single agents and combos, HD-MB03, cell-based, BGB or cisplatin IC20 combos, synergistic combos for chromothripsis tumors (AID 1671455; in the data active = inhibition above about 83%;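 note: 0% = vehicle DMSO and 100% = high DMSO as cytotoxic control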); details: HD-MB03 medulloblastoma cells, stronger effect = higher value
# [9] = growth inhibition, single agents and combos, UWB1.289, cell-based, BGB or cisplatin combos, synergistic combos for chromothripsis tumors (AID 1671456); details: UWB1.289 ovarian carcinoma cells, stronger effect = higher value;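 note: cells exposed to compound for four days; 0% = vehicle DMSO and 100% = killing by high DMSO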
# [10] = growth inhibition, single agents and combos, LFS_MB_2R, cell-based, cisplatin combos, synergistic combos for chromothripsis tumors (AID 1671457); details: LFS_MB_2R medulloblastoma cells, stronger effect = higher value;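 note: cells exposed to compound for four days before readout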
# [11] = growth inhibition, MDA-MB-436, cell-based, BGB or cisplatin combos, synergistic combos for chromothripsis tumors (AID 1671458; call rule not given here;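 note: cells exposed for 96 hours; 0% = vehicle DMSO and 100% = killing by high DMSO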); details: MDA-MB-436 breast carcinoma growth inhibition, drug combinations, stronger effect = higher value
# [12] = UWB1.289_BRCA1 ovarian cancer growth, cell-based, BGB or cisplatin combinations (AID 1671459); details: UWB1.289 BRCA1 ovarian carcinoma, drug combinations, stronger effect = higher value
# [13] = drug combination toxicity in non-malignant astrocytes – cell-based, BGB or cisplatin IC20 combos, cytotoxicity control for chromothriptic childhood tumor combination screen (AID 1671460); details: Human astrocytes, viability inhibition, drug combinations, at 0.5 µM, stronger effect = higher value;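 note: cells exposed to compounds for 96 hours before viability readout; 0% = vehicle and 100% = killing control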
# [14] = BT084 cell growth, single and combined drugs, ICGC_MB145, cisplatin and BGB IC40 combos (AID 1671461); details: BT084 medulloblastoma cells, drug combinations, stronger effect = higher value;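 note: cells exposed to drugs for 96 hours; 0% = vehicle DMSO and 100% = high DMSO full killing control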
# [15] = RCMB18 cell growth, single agent and combined, cisplatin and BGB IC40 combos (AID 1671462); details: RCMB18 medulloblastoma cells, stronger effect = higher value;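 note: cells exposed to compound for four days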
# [16] = CRL1545 cell growth, single agent and combined, cisplatin and BGB IC20 combos (AID 1671464); details: CRL1545 osteosarcoma cells, stronger effect = higher value;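 note: cells exposed to compound for 96 hours before readout; 0% = vehicle DMSO and 100% = high DMSO killing control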
# [17] = measured here: combination with BGB IC40, at 0.05 µM
# [18] = measured here: with BGB IC20 combination, at 0.5 µM
# [19] = measured here: with cisplatin IC20 combination, at 0.5 µM
# [20] = measured here: combination with cisplatin, at 0.5 µM
# [21] = measured here: combination with cisplatin, at 5 µM
structure (smiles),measurement,setting,value
Cc1ccc(NC(=O)CCCCCC(=O)Nc2ccccc2N)cc1,fold change,"[1]; stronger effect = lower value, cell number ratio, induced over uninduced",1.01 (inactive)
same,fold change,[1]; measured here: relative caspase fold change +Dox/-Dox,1.02
same,cell count,"[1]; measured here: total cells with miR-34 induction, stronger effect = lower value",5390
same,cell count,[1]; measured here: total cells without miR-34 induction,5360
same,inhibition,"[2]; at 0.5 µM, stronger effect = higher value",2.92% (inactive)
same,inhibition,"[2]; measured here: combination with BGB IC20, at 0.005 µM",-29.8%
same,inhibition,"[2]; measured here: combination with BGB IC40, at 0.005 µM",-45%
same,inhibition,[2]; [17],-45.4%
same,inhibition,"[2]; measured here: combination with cisplatin, at 0.5 µM, stronger effect = higher value",-6.67%
same,inhibition,"[2]; measured here: combination with cisplatin, at 5 µM, stronger effect = higher value",65.8%
same,inhibition,"[3]; BGB combo, at 5 µM",11%
same,inhibition,[3]; at 0.5 µM,-14.2% (inactive)
same,inhibition,"[3]; cisplatin combo, at 5 µM",32%
same,inhibition,[3]; [18],-21.3%
same,inhibition,[3]; [19],-11%
same,inhibition,"[3]; single agent, at 5 µM",25.4%
same,inhibition,"[4]; BGB IC20 combo, at 0.005 µM",-3.62%
same,inhibition,"[4]; BGB IC40 combo, at 0.005 µM",-26.5%
same,inhibition,"[4]; BGB IC40 combo, at 0.05 µM",6.33%
same,inhibition,[4]; at 0.5 µM,-27.2% (inactive)
same,inhibition,"[4]; cisplatin combo, at 0.05 µM",1.63%
same,inhibition,"[4]; cisplatin combo, at 0.5 µM",-36.9%
same,inhibition,"[4]; cisplatin combo, at 5 µM",-6.29%
same,inhibition,"[4]; measured here: 5 uM single agent, at 5 µM",-12.7%
same,inhibition,[5]; at 0.5 µM,-31.8% (inactive)
same,inhibition,[5]; [17],-38%
same,inhibition,[5]; [20],-38.7%
same,inhibition,[5]; [21],61.4%
same,inhibition,[6]; at 0.5 µM,-11.4% (inactive)
same,inhibition,"[6]; measured here: with BGB IC20, at 0.5 µM",11.7%
same,inhibition,"[6]; measured here: with BGB IC20, at 5 µM",31.2%
same,inhibition,"[6]; measured here: with cisplatin IC20, at 0.5 µM",-26.9%
same,inhibition,"[6]; measured here: with cisplatin IC20, at 5 µM",33.8%
same,inhibition,"[6]; single agent, at 5 µM",12.7%
same,inhibition,[7]; at 0.5 µM,-71% (inactive)
same,inhibition,"[7]; measured here: combination with BGB at IC20, at 0.5 µM",-75.9%
same,inhibition,"[7]; measured here: combination with cisplatin at IC20, at 0.5 µM",-67.2%
same,inhibition,[8]; at 0.5 µM,-7.72% (inactive)
same,inhibition,"[8]; measured here: combo with BGB at IC20, at 0.5 µM",0.828%
same,inhibition,"[8]; measured here: combo with cisplatin at IC20, at 0.5 µM",-9.85%
same,inhibition,[9]; at 0.5 µM,-13.2% (inactive)
same,inhibition,"[9]; measured here: inhibition with BGB combination, at 0.05 µM",-44.6%
same,inhibition,"[9]; measured here: inhibition with cisplatin combination, at 0.05 µM",-27.1%
same,inhibition,[10]; at 0.5 µM,-23.5% (inactive)
same,inhibition,[10]; [20],-17.5%
same,inhibition,[10]; [21],50.2%
same,inhibition,[11]; at 0.5 µM,-27.5% (inactive)
same,inhibition,"[11]; measured here: BGB combination, at 0.5 µM",-25.9%
same,inhibition,"[11]; measured here: BGB combination, at 5 µM",-14.6%
same,inhibition,"[11]; measured here: cisplatin combination, at 0.5 µM",-44.2%
same,inhibition,"[11]; measured here: cisplatin combination, at 5 µM",15.1%
same,inhibition,"[12]; BGB combination, concentration series, at 5 µM",23.3%
same,inhibition,[12]; at 0.5 µM,-23.2% (inactive)
same,inhibition,"[12]; cisplatin combination, concentration series, at 5 µM",51.6%
same,inhibition,[13],-11.1% (inactive)
same,inhibition,[13]; measured here: combo with BGB IC20,-7.99%
same,inhibition,[13]; measured here: combo with cisplatin IC20,-17.6%
same,inhibition,[14]; at 0.5 µM,-11.1% (inactive)
same,inhibition,"[14]; cisplatin combination, at 0.5 µM",8.17%
same,inhibition,"[14]; cisplatin combination, at 5 µM",68.8%
same,inhibition,"[14]; measured here: BGB IC40 combination 0.05 uM, at 0.05 µM",-52.4%
same,inhibition,"[14]; single agent, at 5 µM",25.1%
same,inhibition,[15]; at 0.5 µM,6.99% (inactive)
same,inhibition,"[15]; cisplatin combo, at 5 µM",67.3%
same,inhibition,"[15]; measured here: BGB IC40 combination, at 0.05 µM",-18.3%
same,inhibition,[15]; [20],0.344%
same,inhibition,"[15]; single agent, at 5 µM",35.9%
same,inhibition,[16]; at 0.5 µM,6.85% (inactive)
same,inhibition,[16]; [18],21.7%
same,inhibition,[16]; [19],-2.22%
same,inhibition,"[16]; single agent, at 0.05 µM",-29%
same,inhibition,"[16]; single agent, at 5 µM",60.5%
